The source of these data is PubChem BioAssay.

Assay [1] can be described thus: inhibitors of TNFa-induced NFkB p65 translocation, primary screen, imaging, HUVEC, MLSMR starter and 10KST1 sets (AID 438;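 active = inhibition above 20% together with a positive visual image hit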;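 note: compound added about 3h40 before a 20 min TNFalpha stimulation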;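 for inhibition: signal is the nuclear over cytoplasmic p65 intensity ratio per well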). To be noted: HUVEC TNFa-induced p65 nuclear translocation; cell count: measured here: nuclei count (cytotoxicity indicator), at 2.08 µM; inhibition: at 2 µM, stronger effect = higher value, 0% TNFa-plus-vehicle, 100% no-TNFa wells.
A short description of assay [2]: reduction of polyQ htt aggregates in cells – imaging, exon1htt(103Q)mCFP cells, high-content imaging, primary screen (AID 483;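 active = visual image review flags a hit and inhibition of aggregation exceeds 20%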;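 note: compound exposure lasted 3 days before fixation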;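 for nuclei count: percent of the per-plate median nuclei count of sample wells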). To be noted: exon1htt(103Q)mCFP cell line, aggregate imaging, at 2 µM; inhibition of aggregation: stronger effect = higher value; nuclei count: measured here: cell count, toxicity.
Assay [3] is described as follows: endothelial E-selectin expression blockers – imaging, HUVEC, immunofluorescence, MLSMR starter and 10KST1 sets, primary screen (AID 487;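 active = visually confirmed hit in the image check and inhibition above 20%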;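 for inhibition: signal is fraction of cell area covered by stained E-selectin grains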;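 for nuclei count: 100% = median nuclei count of all wells on the same plate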). To be noted: HUVEC TNFalpha-induced E-selectin immunofluorescence imaging, at 2 µM; inhibition: stronger effect = higher value; nuclei count: measured here: cell number, toxicity.
Assay [4] concerns the target Voltage-gated potassium channel subunit beta-2 (Rattus norvegicus) (UniProt P62483). The experiment in a line: inhibitors of rat Kvbeta2 reductase activity – biochemical, NADPH fluorescence, primary screen (AID 622;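 active = fluorescence slope higher than the sample average by over 3 SD, cut at about -0.22 in these data, passing the limit was not always enough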;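 note: slope of raw intensity against log time taken from 70 to 1610 s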). To be noted: recombinant KvBeta, 4-cyanobenzaldehyde reduction, at 10 µM, stronger effect = higher value.
For assay [5] the target is unchanged. The experiment in a line: enhancers of rat Kvbeta2 NADPH turnover – biochemical, NADPH fluorescence, primary screen (AID 623;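 active = NADPH fluorescence slope more negative than the mean of all samples by about 3 SD, 99.7% confidence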;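 note: fluorescence intensity change per second fitted from 20 to 320 s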). The settings on record: Recombinant KvBeta, NADPH fluorescence decrease slope, 10 min; at 10 µM; stronger effect = lower value.
Assay [6] deals with Alpha-2C adrenergic receptor (Homo sapiens) (UniProt P18825). The experiment in a line: compounds altering alpha2C-coupled GIRK flux – cell-based, HEK293 alpha2C/GIRK1/2, thallium flux, primary screen (AID 624;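 active = fluorescence slope after compound addition differing from the mean of all screened samples at 99.7% confidence, in either direction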;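 note: slope of fluorescence ratio to pre-addition baseline per second over 15 to 24 s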). The settings on record: thallium flux BTC fluorescence, at 10 µM, actives lie on both sides.
Sequence of Alpha-2C adrenergic receptor (Homo sapiens) (P18825 whole entry, looked up): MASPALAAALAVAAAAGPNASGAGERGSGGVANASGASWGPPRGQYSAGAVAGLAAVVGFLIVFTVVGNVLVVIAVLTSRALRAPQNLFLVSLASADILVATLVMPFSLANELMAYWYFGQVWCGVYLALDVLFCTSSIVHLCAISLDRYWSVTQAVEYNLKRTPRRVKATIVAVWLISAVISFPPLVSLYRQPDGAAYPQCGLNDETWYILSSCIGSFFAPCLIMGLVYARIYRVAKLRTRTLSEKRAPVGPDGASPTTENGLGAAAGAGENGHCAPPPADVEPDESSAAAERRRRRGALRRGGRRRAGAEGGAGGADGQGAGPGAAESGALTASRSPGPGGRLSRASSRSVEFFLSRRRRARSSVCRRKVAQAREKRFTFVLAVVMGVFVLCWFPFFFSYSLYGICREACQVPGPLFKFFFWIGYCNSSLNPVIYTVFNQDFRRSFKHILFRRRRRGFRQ
Assay [7] is described as follows: blockers of RIG-like receptor reporter activation – cell-based, Sendai virus stimulus, luciferase, 10K MLSCN set, TLR/RLR signaling modifier project, primary screen (AID 602276).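 Note: firefly luciferase from ISG56 promoter only with Renilla not read in this screen; 0% = Sendai virus plus DMSO and 100% = medium plus DMSO without virus.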 The settings on record: HEK293 RL24 IRF3 luciferase reporter, at 10 µM, stronger effect = higher value.
The nature of assay [8]: TLR3 IRF3 reporter activation blockers – cell-based, poly I:C stimulus, luciferase, 10K MLSCN set, primary screen (AID 602277;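 active = inhibition of the reporter signal at or above 50%; inactive = inhibition below 50%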). To be noted: HEK293-TLR3 RL24 IRF3 luciferase reporter, at 10 µM, stronger effect = higher value.

The source made the active and inactive calls.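 Rule for the calls, unless noted: active = inhibition at or above 50% at 10 µM; inactive = inhibition below 50%.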

Sequence of Voltage-gated potassium channel subunit beta-2 (Rattus norvegicus) (P62483 whole entry, looked up): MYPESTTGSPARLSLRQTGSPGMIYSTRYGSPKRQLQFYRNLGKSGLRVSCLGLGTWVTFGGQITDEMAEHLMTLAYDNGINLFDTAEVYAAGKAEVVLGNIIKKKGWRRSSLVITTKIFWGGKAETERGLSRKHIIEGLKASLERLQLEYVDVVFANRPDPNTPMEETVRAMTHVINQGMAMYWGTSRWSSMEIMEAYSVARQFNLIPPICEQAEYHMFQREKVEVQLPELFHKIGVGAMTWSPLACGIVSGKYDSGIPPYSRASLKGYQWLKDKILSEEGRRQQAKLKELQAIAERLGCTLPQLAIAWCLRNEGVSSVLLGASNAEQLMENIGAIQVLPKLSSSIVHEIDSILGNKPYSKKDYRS

In the case of `c1ccc(-c2ccc(-c3ccccn3)nn2)nc1`, the cell count in assay [1] is 231. Besides, the inhibition in assay [1] was 11.2% (inactive); in assay [3] it was -48.9% (inactive); in assay [7], 7.62% (inactive); in assay [8], 70.6% (active). Also, the inhibition of aggregation in assay [2] is -2.4% (inactive). In addition, the nuclei count in assay [2] was 67.7%; in assay [3], 121%. For the same compound, the fluorescence slope in assay [4] is -0.419 (inactive). The NADPH fluorescence slope in assay [5] is -1.3e-05 (inactive). The slope in assay [6] was 0.00636 (inactive).
Regarding `Cc1cc(C)c(OCC(=O)Nc2ccc3c(c2)OCO3)cc1C`, in assay [1], the cell count was 327. Further, the inhibition was -0.7% (inactive) in assay [1], 9.8% (inactive) in assay [3], -6.64% (inactive) in assay [7] and -49.1% (inactive) in assay [8]. Further, in assay [2], the inhibition of aggregation was 7.3% (inactive). In addition, the nuclei count in assay [2] is 101%; in assay [3] it was 103%. Moreover, the fluorescence slope in assay [4] was -0.437 (inactive). Moreover, the NADPH fluorescence slope in assay [5] is 4.6e-05 (inactive). Also, the slope in assay [6] is 0.00669 (inactive).
Consider `Cn1c(SCC(=O)O)nnc1C1CCCCC1`, for which the cell count in assay [1] turned out to be 396. In addition, the inhibition in assay [1] is 1.6% (inactive); in assay [3] it was -65.8% (inactive); in assay [7], -46.6% (inactive); in assay [8], -23.7% (inactive). The inhibition of aggregation in assay [2] was -3.7% (inactive). Moreover, the nuclei count in assay [2] is 99.2%; in assay [3], 105%. Further, the fluorescence slope in assay [4] is -0.515 (inactive). In addition, the NADPH fluorescence slope in assay [5] was -8.3e-06 (inactive). For the same compound, in assay [6], the slope was 0.0074 (inactive).
As to `Cc1c(C(=O)Nc2ccncc2)oc2c1C(=O)CC(C)(C)C2`, the cell count in assay [1] was 254. Also, the inhibition in assay [1] was 9.6% (inactive); in assay [3], -44.5% (inactive); in assay [7], 7.94% (inactive); in assay [8], -3.33% (inactive). The inhibition of aggregation in assay [2] was 18.9% (inactive). The nuclei count in assay [2] was 85.4%; in assay [3], 97.2%. Also, the fluorescence slope in assay [4] was -0.408 (inactive). The NADPH fluorescence slope in assay [5] is -2.8e-05 (inactive). The slope in assay [6] was 0.00527 (inactive).
As to `Cc1cccc2cc(CN(CCN3CCCC3)C(=O)NC3CCCCC3)c(=O)[nH]c12`, the cell count in assay [1] stood at 641. Also, the inhibition in assay [1] is -7.5% (inactive); in assay [3], -7.3% (inactive); in assay [7], 12.6% (inactive); in assay [8], 38.4% (inactive). Further, in assay [2], the inhibition of aggregation was -0.1% (inactive). The nuclei count turned out to be 84.8% in assay [2] and 97% in assay [3]. Also, the fluorescence slope in assay [4] was -0.428 (inactive). The NADPH fluorescence slope in assay [5] was 1e-05 (inactive). Also, the slope in assay [6] was 0.00641 (inactive).
As for `CCOc1ncccc1C(=O)Nc1ccc(Cl)cc1`, in assay [1], the cell count was 861. Further, the inhibition in assay [1] was -15% (inactive); in assay [3], -36.9% (inactive); in assay [7], 10.1% (inactive); in assay [8], 35.6% (inactive). Besides, in assay [2], the inhibition of aggregation was -9.2% (inactive). Further, the nuclei count turned out to be 121% in assay [2] and 105% in assay [3]. Besides, the fluorescence slope in assay [4] was -0.44 (inactive). Also, the NADPH fluorescence slope in assay [5] was -3.2e-06 (inactive). Moreover, the slope in assay [6] is 0.0068 (inactive).
Turning to `CCOC(=O)N1CCC(NC(=O)CN2C(=O)CCSc3ccccc32)CC1`, in assay [1], the cell count amounted to 807. Besides, the inhibition in assay [1] is -8.5% (inactive); in assay [3] it was -78% (inactive); in assay [7] it was 4.21% (inactive); in assay [8], 1.38% (inactive). For the same compound, the inhibition of aggregation in assay [2] was 5.8% (inactive). Besides, the nuclei count in assay [2] amounted to 101%; in assay [3] it was 108%. Besides, the fluorescence slope in assay [4] was -0.515 (inactive). Besides, the NADPH fluorescence slope in assay [5] was -3.1e-05 (inactive). For the same compound, in assay [6], the slope is 0.00644 (inactive).
On to `CCn1cc(C2=NCC(C)O2)c2ccccc21` (centres undefined), for which, in assay [1], the cell count stood at 487. The inhibition in assay [1] was 5% (inactive); in assay [3] it was -128% (inactive); in assay [7] it was 12.7% (inactive); in assay [8] it was 25.5% (inactive). The inhibition of aggregation in assay [2] was -14% (inactive). Moreover, the nuclei count in assay [2] came out at 83.2%; in assay [3], 102%. Besides, the fluorescence slope in assay [4] is -0.595 (inactive). Also, the NADPH fluorescence slope in assay [5] was -9.7e-06 (inactive). Further, the slope in assay [6] is 0.00619 (inactive).
Consider `CC1CCN(S(=O)(=O)c2cccc(C(=O)Nc3ccccn3)c2)CC1`, for which the cell count in assay [1] is 338. Also, the inhibition in assay [1] was -4.3% (inactive); in assay [3] it was 4.5% (inactive); in assay [7] it was 18.4% (inactive); in assay [8], 23.9% (inactive). In addition, the inhibition of aggregation in assay [2] was 26.3% (inactive). Also, the nuclei count was determined as 78% in assay [2] and 90.4% in assay [3]. The fluorescence slope in assay [4] was -0.338 (inactive). The NADPH fluorescence slope in assay [5] is -4.1e-05 (inactive). Moreover, in assay [6], the slope is 0.00478 (inactive).
On to `Cc1cc(C)n(-c2nc3c(c(=O)n(Cc4ccc(Cl)c(Cl)c4)c(=O)n3C)n2C)n1`, for which, in assay [1], the cell count turned out to be 404. In addition, the inhibition in assay [1] was -1.4% (inactive); in assay [3], -8.9% (inactive); in assay [7], 4.56% (inactive); in assay [8] it was 21.6% (inactive). Besides, the inhibition of aggregation in assay [2] was 1.2% (inactive). For the same compound, the nuclei count in assay [2] worked out at 105%; in assay [3], 115%. In addition, in assay [4], the fluorescence slope is -0.6 (inactive). Further, in assay [5], the NADPH fluorescence slope was -1.8e-05 (inactive). Besides, in assay [6], the slope was 0.00595 (inactive).
For the compound `COc1cccc(NC(=O)C2C3C=CC4(O3)C2C(=O)N(C(C)C)C4C(=O)NC2CCCCC2C)c1` (centres undefined), in assay [1], the cell count worked out at 424. Besides, the inhibition in assay [1] is 2.6% (inactive); in assay [3], -98.5% (inactive); in assay [7], 2.64% (inactive); in assay [8] it was 7.71% (inactive). Also, in assay [2], the inhibition of aggregation was -8.5% (inactive). Further, the nuclei count was 110% in assay [2] and 114% in assay [3]. Also, the fluorescence slope in assay [4] was -0.525 (inactive). Further, the NADPH fluorescence slope in assay [5] is 3.5e-06 (inactive). Also, in assay [6], the slope was 0.00614 (inactive).
For the compound `NC(=O)C(Cc1ccccc1)NS(=O)(=O)c1ccc(N2CCCC2=O)cc1` (centres undefined), the cell count in assay [1] came out at 570. Further, the inhibition is -8.7% (inactive) in assay [1], -5.1% (inactive) in assay [3], 8.09% (inactive) in assay [7] and -25% (inactive) in assay [8]. In assay [2], the inhibition of aggregation is 4.5% (inactive). Moreover, the results for the nuclei count in assay [2] and in assay [3] were 100% and 95.5%, respectively. In addition, in assay [4], the fluorescence slope is -0.585 (inactive). The NADPH fluorescence slope in assay [5] is -4e-05 (inactive). For the same compound, the slope in assay [6] is 0.00321 (inactive).
For the compound `O=C(c1ccccc1-c1ccccc1)N1CCN(c2ccccn2)CC1`, in assay [1], the cell count worked out at 384. The inhibition in assay [1] was 7.8% (inactive); in assay [3], -93.4% (inactive); in assay [7], 43.1% (inactive); in assay [8], 26.8% (inactive). Besides, the inhibition of aggregation in assay [2] is -81.8% (inactive). For the same compound, the nuclei count in assay [2] worked out at 17.3%; in assay [3] it was 102%. Also, the fluorescence slope in assay [4] is -0.5 (inactive). For the same compound, the NADPH fluorescence slope in assay [5] is -3.6e-05 (inactive). For the same compound, in assay [6], the slope was 0.00494 (inactive).
With `CCC1(C)Cc2c(C#N)c(N)n(N)c(=S)c2CO1` (centres undefined), in assay [1], the cell count was found to be 795. Also, the inhibition in assay [1] is 1.1% (inactive); in assay [3], -97% (inactive); in assay [7], 9.11% (inactive); in assay [8], 22.9% (inactive). In assay [2], the inhibition of aggregation is -11.2% (inactive). The values for the nuclei count in assay [2] and in assay [3] were 97.6% and 106%, respectively. For the same compound, the fluorescence slope in assay [4] was -0.422 (inactive). The NADPH fluorescence slope in assay [5] was -4.6e-05 (inactive). Further, the slope in assay [6] is 0.00514 (inactive).
